# Data taken from PubChem BioAssay AID651820 (National Center for Advancing Translational Sciences (NCATS), 2012).
# Among all 340,000 compounds or so, about 12,000 (3.5%) were called active. About 18% were inconclusive and are not listed. The list comes from a sample in which actives are over-represented; it also holds similar structures and randomly drawn compounds. A call without a number means that no potency is given here. Values without a mark were called inactive. Calls follow the shape of the dose curve; as a rule, active = well fitted inhibition curve with a large enough effect; inconclusive = small, poorly fitted or top-dose-only effect, or another doubt; inactive = no such curve, though single readings can be large or run the other way.
# Experiment: qHTS Assay for Inhibitors of Hepatitis C Virus (HCV)
# Settings: Huh7.5.1 HCVcc-Cre infection, luciferase reporter, 44 h; series mostly up to 41.8 µM
# Summary of the method: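 Whole-lifecycle infectious HCVcc-Cre system; cells 1,000/well, compound then virus (~0.5 moi) added 4 h after plating, 44 h culture. Luciferase read 15 sec following 15 min substrate incubation, room temp.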
# Potency is read from the fitted curve at half-maximal effect.
Structure (SMILES),Potency,"activity change, negative = inhibition"
CC(CC(=O)O)CC(=O)NNC(=O)c1cccc(Br)c1 (stereo not drawn),inactive,–
COc1ccc(Nc2ccc3ccccc3c2)cc1,inactive,–
Cn1c(/C(C#N)=C2/CCCCCN2)nc2ccccc21,inactive,–
COc1ccc(S(=O)(=O)N2C[C@H]3CON(C)[C@H]3C[C@H]2c2cccc(Br)c2)cc1,–,28% [at 8.37 µM]
CCn1ccnc1CN(C)C(=O)c1cc(COc2ccc(-n3cncn3)cc2)on1,inactive,–
c1coc(CNc2ncnc3ccccc23)c1,3.55 µM (active),–
C[C@H]1CN([C@@H](C)CO)C(=O)Cc2cc(NC(=O)Cc3ccccc3)ccc2O[C@H]1CN(C)S(=O)(=O)c1cccs1,inactive,–
Cc1cc(C)cc(C(=O)NCCN2CCOCC2)c1,inactive,–
COc1ccc(NC(=O)N(C)C[C@H]2Oc3ccc(NC(=O)C4CC4)cc3C(=O)N([C@H](C)CO)C[C@@H]2C)cc1,inactive,–
Cc1ccc(S(=O)(=O)N(Cc2cccc([N+](=O)[O-])c2)C(=O)N2CCN(C)CC2)cc1,inactive,–
CCC[C@H]1CCCC/C=C\CCCC(=O)OCCN1C(=O)OC(C)(C)C,inactive,–
Cc1nc(N=C(N)N)nc2c(C)cccc12,14.1 µM (active),–
COc1ccc(Br)cc1CN(C)C(=O)C1CC(=O)N(C2CCCC2)C1 (stereo not drawn),inactive,–
Clc1cccc(-c2nc(NCC3CCCO3)c3ccccc3n2)c1 (stereo not drawn),inactive,–
Cc1cc(Br)ccc1NC(=O)c1sc2ncn(CC(=O)N3CCN(c4ccccn4)CC3)c(=O)c2c1C,inactive,–
O=C(COC(=O)c1ccc(Br)o1)NC12CC3CC(CC(C3)C1)C2,inactive,–
Cc1ccc(-c2nc(CSCC(=O)NC3CCN(Cc4ccccc4)CC3)c(C)o2)cc1,12.6 µM (active),–
Nn1c(SCC(=O)NC2CCCc3ccccc32)nnc1C1CC1 (stereo not drawn),inactive,–
O=C(CN1C(=O)NC(Cc2c[nH]c3ccccc23)C1=O)Nc1ccccc1C(F)(F)F (stereo not drawn),inactive,–
O=C(OCCOCn1cc(Br)c(=O)[nH]c1=O)c1ccccc1,inactive,–
Cn1c(=O)c2c(nc(NCc3ccccc3)n2CC(N)=O)n(C)c1=O,inactive,–
COc1ccc(NC(=O)C2=CC(c3ccc(OC)c(OC)c3)=NS(=O)(=O)N2C)cc1,8.91 µM (active),–
N#Cc1ccc(C(=O)Nc2nc(-c3cccs3)c(C(=O)C(F)(F)F)s2)cc1,11.2 µM (active),–
Cc1ccsc1C(=O)OCC(=O)NCCc1ccccc1,inactive,–
Cc1cc(Cl)ccc1OCCCC(=O)NCc1ccncc1,inactive,–
CCCCCCSc1ccc(-c2nc3ccc(Cl)cn3c2NCc2ccccc2)cc1,inactive,–

Structure (SMILES),Potency,"activity change, negative = inhibition"
O=C(NNS(=O)(=O)c1c(F)cc(F)c(Cl)c1F)C12CC3CC(CC(C3)C1)C2,inactive,–
O=C(c1ccc2c(c1)C(=O)N(Cc1ccncc1)C2=O)N1CCN(S(=O)(=O)c2ccc(OC(F)(F)F)cc2)CC1,inactive,–
Cc1nc2ccccc2c(=O)n1-c1ccc(F)c(NC(=O)c2cccs2)c1,inactive,–
O=C1CCC/C=C\C[C@@H](CC(=O)N(CCO)Cc2ccccc2)C(=O)NCCO1,inactive,–
COc1ccc(S(=O)(=O)N2CCCCC2)cc1NC(=O)c1cc([N+](=O)[O-])ccc1N1CCOCC1,7.94 µM (active),–
CCN1C[C@@H]2[C@@H]3C(=O)N(Cc4ccccc4)C(=O)[C@@H]3[C@](C)(C1=O)N2C(=O)c1ccc(C(C)(C)C)cc1,inactive,–
Cc1nn(Cc2ccccc2)c(C)c1C(=O)N1CCN(CC(=O)Nc2ccccc2Cl)CC1,inactive,–
CC(=O)Nc1ccc(-c2csc(NC=C3C(=O)OC(C)(C)OC3=O)n2)cc1,inactive,–
Cc1cccc(Nc2nnc(SCC(=O)c3c(N)n(C4CC4)c(=O)[nH]c3=O)s2)c1C,inactive,–
Cc1cc(N/N=C/c2ccccc2F)c2ccccc2n1,inactive,–
CC1(C)CC(N2CCN(C(c3ccccc3)c3ccccc3)CC2)=CC(=[N+]2CCCCC2)C1,3.16 µM (active),–
O=[N+]([O-])c1ccc(N2CCN(S(=O)(=O)c3ccc4ccccc4c3)CC2)cc1NCc1ccco1,inactive,–
O=C(COc1ccc(Br)cc1F)NCC1(N2CCCCC2)CCCCC1,inactive,–
Cc1cc(C)n(-c2nc(C(F)(F)F)nc3ccccc23)n1,inactive,–
CCOC(=O)c1cc2c(=O)n3ccccc3nc2n(CC(C)C)c1=NC(=O)c1c(-c2c(F)cccc2Cl)noc1C,10 µM (active),–
O=C(CN1C2=NCCN2c2ccccc21)c1cccs1,inactive,–
CCc1nc2ccccc2c(C(=O)NCc2ccc(OC)cc2)c1C,inactive,–
COc1ccccc1C(=O)NCCC(=O)NCC(c1ccco1)N1CCCCC1 (stereo not drawn),inactive,–
C[C@H](CO)N1C[C@H](C)[C@H](CN(C)CC2CC2)Oc2ccc(NC(=O)CCN3CCOCC3)cc2C1=O,inactive,–
CC[C@]1(C(=O)OC)[C@H]2C(=O)N(Cc3ccccc3)C(=O)[C@H]2[C@H]2CN=C(SCc3ccc(C#N)cc3)N21,–,-29.6% [at 8.37 µM]
c1ccc2c(c1)CSc1sccc1C2=C1CCNCC1,15.8 µM (active),–
CCOC(=O)CSc1nc2ccc(C)cc2[nH]1,inactive,–
N#Cc1ccc(CN2CCN(CC(=O)Nc3ccccc3C(=O)NC3CC3)CC2)cc1,inactive,–
O=C(c1cc(COc2ccc(F)c(F)c2)on1)N1CCOCC1,inactive,–
CCN(C(=O)COC(=O)c1sccc1C)c1c(N)n(Cc2ccccc2)c(=O)[nH]c1=O,inactive,–
CCc1ccc(-c2nn(-c3ccccc3)cc2CSC(=N)N)cc1,10 µM (active),–

Structure (SMILES),Potency,"activity change, negative = inhibition"
c1ccc2c(NCC3CCCO3)nc(-c3ccncc3)nc2c1 (stereo not drawn),10 µM (active),–
CCCCn1c(N)c(N(CC)C(=O)c2ccc(N(C)S(=O)(=O)c3ccc(C)cc3)cc2)c(=O)[nH]c1=O,inactive,–
COc1ccc(Nc2nc(-c3cccnc3)nc3ccccc23)cn1,7.94 µM (active),–
Cc1ccc(C(c2nnnn2C(C)(C)C)N2CCc3ccccc3C2)cc1 (stereo not drawn),inactive,–
Cc1ccc(NC(=O)CCN2C(=O)c3ccccc3C2=O)cc1C,inactive,–
Cc1ccc(C)c(OCC(=O)NNC(=O)C2CCC2)c1,inactive,–
CCOc1cc(C(=S)N2CCOCC2)ccc1O,inactive,–
CC(C)N(Cc1ccccc1)C(=S)Nc1ccc(OC(F)F)cc1,inactive,–
Cc1cccc(NC(=O)Nc2nnc(-c3ccccc3)o2)c1,inactive,–
COc1cc(OC)cc(-c2c(C#Cc3ccsc3)c3cc(-c4ccc(OC)cc4F)ccc3n2C)c1,inactive,–
CC(C)(C)c1nnc2sc(SCC(O)=C(C#N)c3nc4ccccc4[nH]3)nn2c1=O,inactive,–
CCOc1ccc(CC(=O)NCCS(=O)(=O)N2CCN(c3ccccc3)CC2)cc1,–,-0.883% [at 8.37 µM]
CC(C(=O)NC1CCCC1)N1CCN(S(=O)(=O)c2ccccc2Cl)CC1 (stereo not drawn),inactive,–
CCN(CC)S(=O)(=O)c1ccc(OC)c(NC(=O)CCc2c(C)noc2C)c1,inactive,–
Cc1cc(NC(=O)C(C)N2C(=O)c3ccccc3S2(=O)=O)no1 (stereo not drawn),inactive,–
O=C1CCC/C=C/C[C@@H](CC(=O)N(CCO)Cc2ccccc2)C(=O)NC[C@H](c2ccccc2)O1,inactive,–
O=S(=O)(O)c1nc2ccccc2n1Cc1ccc(Cl)cc1,inactive,–
Cc1ccc(Br)c(NS(=O)(=O)c2cccc(C(=O)N3CCNC(=O)C3)c2)c1,inactive,–
Oc1ccc(Br)cc1C=Nc1ccc2[nH]ncc2c1,inactive,–
Cc1csc(NC(=S)Nc2cccc(Cl)c2)n1,12.6 µM (active),–
COC(=O)C1CCN(C(=O)NC2CC(=O)N(c3ccc4c(c3)OCCO4)C2)CC1 (stereo not drawn),inactive,–
Cc1cc(NC(=O)CN2C(=O)NC(CC(C)C)C2=O)no1 (stereo not drawn),inactive,–
Cc1cccc(C(=O)OCC(=O)NC(C)C2CC3CCC2C3)c1O (stereo not drawn),inactive,–
O=C(NN=Cc1ccc(N2CCOCC2)cc1)c1cc2ccccc2cc1O,inactive,–
Cc1c(-c2cccc(Cl)c2)nc2ccccc2c1C(=O)OCC(=O)N(C)C1CCS(=O)(=O)C1 (stereo not drawn),3.55 µM (active),–
COc1ccccc1C(=O)NCC(=O)OCC(=O)Nc1nnc(-c2ccccc2)o1,inactive,–

Structure (SMILES),Potency,"activity change, negative = inhibition"
C[C@H]1COC(=O)[C@H](CC(=O)OC(C)(C)C)C/C=C\C[C@@H](CC(=O)N[C@H](CO)Cc2ccccc2)C(=O)N1,inactive,–
COc1ccc(CNc2nccs2)cc1,inactive,–
CN(Cc1cccs1)C(=O)CN1C(=O)c2ccccc2S1(=O)=O,inactive,–
CN(c1ccccc1)S(=O)(=O)c1cccc(NC(=O)Cc2c(F)cccc2Cl)c1,8.91 µM (active),–
CCOc1ccc(/C=C(/C#N)c2nnc(N3CCOCC3)n2-c2ccccc2)cc1OC,inactive,–
COc1ccc(S(=O)(=O)N2CCOC23CCN(S(=O)(=O)c2ccc([N+](=O)[O-])cc2)CC3)cc1,inactive,–
COc1ccc(C(=O)N(C)Cc2ccc(OC)c(OC)c2OC)cc1S(=O)(=O)N1CCOCC1,inactive,–
COc1cccc(-c2cc3nc4c(c(N5CCC6(CC5)OCCO6)n3n2)CCCC4)c1,12.6 µM (active),–
COc1ccc(/C=C/C(=O)OCC(=O)N2CCN(S(=O)(=O)c3ccc(C)cc3C)CC2)cc1OC,inactive,–
Cc1cc2c(cc1C)N(C(=O)CN1C(=O)c3ccccc3C1=O)C(C)(C)c1ssc(=S)c1-2,8.91 µM (active),–
COc1ccc(S(=O)(=O)Nc2ccc3oc(C)c(C(C)=O)c3c2)cc1,7.94 µM (active),–
COc1ccccc1N(C)S(=O)(=O)c1ccc(C(=O)N2CCC(C(N)=O)CC2)cc1,inactive,–
O=C(Nc1cccc(Cl)c1)C1CCCN(c2cnccn2)C1 (stereo not drawn),inactive,–
CC(C)(C)c1ccc(C(=O)NCc2ccco2)cc1,inactive,–
NS(=O)(=O)c1ccc(CCNC(=O)COC(=O)COc2cccc(C(F)(F)F)c2)cc1,inactive,–
CSCc1cc(N2CCOCC2)nc(SCc2ccc(Cl)cc2Cl)n1,inactive,–
CCCCNc1nc2c(c(=O)[nH]c(=O)n2C)n1CCOc1ccccc1,inactive,–
CCCCCCOC(=O)NCC(O)c1ccccc1 (stereo not drawn),inactive,–
CN(C(=O)COC(=O)CCCc1c[nH]c2ccccc12)c1c(N)n(Cc2ccccc2)c(=O)[nH]c1=O,inactive,–
CN(C(=O)COC(=O)c1nc(Cl)ccc1Cl)C1CCS(=O)(=O)C1 (stereo not drawn),inactive,–
CC[C@]1(C(=O)OC)[C@H]2C(=O)N(Cc3ccccc3)C(=O)[C@H]2[C@H]2CN=C(SCc3ccccc3)N21,inactive,–
CN(C)c1cc[n+](Cc2ccccc2)cc1,0.891 µM (active),–
Cc1ccc(C(=O)NCCN2CCOCC2)cc1C,inactive,–
Cc1cc(N2CCN(c3ccccc3)CC2)nc(N2CCOCC2)n1,inactive,–
COc1ccc(Cc2nc(-c3ccccn3)no2)cc1OC,inactive,–
